SMILES strings stand for the structures. Records with an inconclusive call do not appear. A call without a number means that no potency is given here. Activity calls are given as the source filed them. The call rests on the fitted dose curve; in most records, active means well fitted inhibition curve with a large enough effect; inconclusive means small, poorly fitted or top-dose-only effect; inactive means flat fitted curve, though single readings scatter.
Potency means the concentration at half of the fitted maximal effect.

This assay can be described thus: qHTS for Inhibitors of Plasmodium falciparum (HB3) proliferation (AID 504318). Further: nearly all actives have a fitted effect of over 60% in size. The following applies: P. falciparum HB3 in erythrocytes, SYBR Green DNA, 72 h; series mostly up to 7.21 µM. In short, it runs like this:
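Erythrocytes infected with P. falciparum line (0.3% parasitemia, 2.5% hematocrit final) incubated with compounds 72 h at 37 °C, 5% CO2; SYBR Green lysis buffer added, fluorescence read next day. Normalized to 0.29 uM artemisinin and DMSO.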
(In general: Quantitative high-throughput screening tests each substance at several concentrations.)
`COC(=O)c1ccc(CN2C(=O)[C@@]3(CC(C)=CC[C@@H](C)O3)c3ccccc32)cc1`: the Potency entry was “inactive”.

Regarding `COc1ccccc1C=CC1=CC2(C)CC1(C)C(c1ccccc1OC)CC2=O` (centres undefined), the Potency is 1.69 µM (active).

For the compound `CCCNC(=O)N1C2=NC(C(=O)OC)=C(C(=O)OC)[C@@H]3N(C)c4ccc(OC)cc4[C@]23C[C@H]1C(=O)OC`, the Potency is 2.94 µM (active).

Regarding `CC1=C[C@@H](COc2ccccc2)O[C@@]2(C1)C(=O)N(Cc1ccccc1)c1ccccc12`, the Potency entry is “inactive”.

As for `C=CCOC(=O)N[C@@H](c1coc2ccccc2c1=O)[C@@H](C)C=CCC(=O)OC`, the Potency entry is “inactive”.

`Cc1ccccc1Nc1oc(-c2ccccc2)nc1C(C)(C)C`: the Potency is 1.69 µM (active).

As to `COC(=O)C1=C(C)N(Cc2ccccc2)C(=NCCc2ccc([N+](=O)[O-])cc2)NC1c1cccc(F)c1` (centres undefined), the Potency entry is “inactive”.

Regarding `COc1ccc(O[C@H]2C=C[C@@H](c3ccccc3)O[C@H]2CON=C(C)CCN2CCCc3nc(C)c(C)cc32)cc1`, the Potency is 3.29 µM (active).

With `COC(=O)C1=C(C)N(Cc2ccccc2)C(=NCC2CC2)NC1c1ccc(Br)cc1` (centres undefined), the Potency entry was “inactive”.

Regarding `COC(=O)C1=C(C)N(Cc2ccccc2)C(=NCCCCO)NC1c1cccc(F)c1` (centres undefined), the Potency entry was “inactive”.

Take `CC(C)(C)Nc1oc(-c2ccccc2)nc1C=Cc1ccccc1`: the Potency was 1.69 µM (active).

On to `C=C(C)C(=O)C=CC=Cc1ccccc1`, for which the Potency entry was “inactive”.

With `CCN1C(=NCc2cccc(C(F)(F)F)c2)NC(c2cccs2)C(C(=O)OC)=C1C` (centres undefined), the Potency result is “inactive”.

As to `COC(=O)C1=C(C)N(Cc2ccccc2)C(=NCC(C)C)NC1c1cccc(F)c1` (centres undefined), the Potency entry is “inactive”.

These data come from PubChem BioAssay (NCATS).
